Source: PubChem
Only some compounds are listed: those with a hit (about 3.9% of all), similar ones and a draw of the others.
HepG2 tox: kills HepG2 cells in TGF-b inhibitor counter-screen | HepG2 CAGA-GFP viability, ATP luminescence, 18 h | Potency, µM (doses to about 46.1 µM), most hits filed as cytotoxic | actives 0.76% (n = 410,000) | AID 588856
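CellTiter-Glo luminescence gave cytotoxicity after 18 hours at 37 degrees C. The cells were HepG2 CAGA-GFP in 1% FBS DMEM, stimulated with 500 pg/mL TGF-beta after compound addition. %Activity was normalised to no-cell wells (complete cell-killing) and DMSO (no toxicity), and curves were fitted and classified.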
HT1080 IDH1KD tx: toxicity to HT-1080 IDH1 knockdown cells (counter line); HT-1080 IDH1 knockdown viability, ATP luminescence, 48 h; Potency, µM (doses to about 46.1 µM), usual class: cytotoxic; actives 2% (n = 360,000); AID 686971
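Knockdown cells (IDH1KD HT-1080) received compounds 2 h after plating at 750 cells/well and were kept 48 h at 37 °C in 5% FBS RPMI. A CellTiter-Glo luminescence read gave % activity for curve fitting.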
TGFb SMAD3 inh: inhibitors of TGF-b signaling; HepG2 CAGA-GFP TGF-b/SMAD3 reporter, GFP fluorescence, 18 h; TGF-beta stimulated, 500 pg/mL final; actives 1.2% (n = 410,000); Potency, µM (highest dose often 46.1 µM), actives largely listed as inhibitors; note: nearly all actives have a fitted effect of over 65% in size
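Smad-responsive CAGA-GFP expression was quantified in HEPG2 cells exposed to compounds and 500 pg/mL final TGF-beta for 18 h at 37 degrees C; unstimulated wells defined full inhibition.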
HT1080-NT tox: kills 2HG-producing HT-1080-NT fibrosarcoma cells; actives 1.6% (n = 360,000); Potency, µM (top dose mostly 46.1 µM), actives largely listed as cytotoxic; HT-1080-NT fibrosarcoma viability, CellTiter-Glo ATP luminescence, 48 h;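 note: NT is the 2HG producing partner of a matched IDH1 knockdown line; nearly all actives have a fitted effect of over 55% in size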
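A 48-hour cytotoxicity screen used HT-1080-NT cells plated 2 hours before compound delivery. ATP-based CellTiter-Glo luminescence measured viability, normalized to DMSO and no-cell controls.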
S2 tox: reduces viability in counter-screen for ATXN expression inhibitors; actives 0.49% (n = 400,000); S2 cells (HEK-293 line with an ATXN2-luciferase reporter) viability, CellTiter-Fluor protease fluorescence, 24 h; AID 651635; Potency, µM (series often up to 56.7 µM), usual class: cytotoxic; note: nearly all actives have a fitted effect of over 40% in size
ATXN2 expr inh: ATXN2 expression inhibition; Potency, µM (titrated, usually from 57 µM), actives largely listed as inhibitors; actives 0.72% (n = 360,000); HEK-293 ATXN2-luciferase reporter, luminescence, 24 h; note: nearly all actives have a fitted effect of over 55% in size
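ATXN2-luciferase reporter cells (luciferase flanked by upstream and downstream ATXN2 gene portions) were treated 24 h at 37 °C with compounds at up to 57 uM. SteadyGlo luminescence gave expression; GF-AFC fluorescence gave viability.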
Hits are given with their value; . = inactive; ? = inconclusive; / = no result given; ! = repeats disagree; [ ] = dose if it differs, or a comment. Calls come from the whole dose curve; as a rule, active = well fitted curve in the direction sought with a large enough effect; inconclusive = small, poorly fitted or top-dose-only effect, or another doubt; inactive = no such curve, though single readings can be large; an effect the other way counts as inactive or inconclusive.

SMILES | HepG2 tox | HT1080 IDH1KD tx | TGFb SMAD3 inh | HT1080-NT tox | S2 tox | ATXN2 expr inh
Cc1ccc(-c2cc(C(=O)N/N=C/c3c[nH]c4ccccc34)[nH]n2)cc1 | . | 2.91µM | ? | ? | . | .
C/C(N)=C(/C#N)C(=O)CSc1nc2cc(Cl)ccc2c(=O)n1Cc1ccco1 | . | . | . | . | . | ?
O=C(c1cnn2c(C(F)F)cc(-c3ccccc3)nc12)N1CCc2ccccc21 | . | . | . | . | . | .
CCOc1ccccc1CNC(=O)c1cccc(NC(=O)c2nsc3ccccc23)c1 | . | / | ? | / | ? | .
CCOc1ccc(NC(=O)CC2C(=O)N(c3cccc(C)c3)C(=O)N2Cc2cccnc2)cc1 (stereo not given) | . | / | . | / | / | /
CC(=O)Nc1cccc(-c2ccnc3c2CC(C(=O)NCCC(F)(F)F)O3)c1 (stereo not given) | . | 20.6µM | . | ? | ? | .
O=C(CSc1cccc2cccnc12)OCC(=O)c1ccccc1 | . | 32.6µM | ? | 29.1µM | . | .
O=C(Nc1cccc(C(=O)N2CCN(c3ccccc3)CC2)c1)c1nsc2ccccc12 | . | / | . | / | ? | .
COc1cc(Nc2ncc3c(n2)CCN(Cc2cc(F)cc(F)c2)C3)cc(OC)c1 | . | / | . | / | ? | ?
Cc1ccc(C(C[N+](=O)[O-])c2c(N)n(C)c(=O)n(C)c2=O)cc1 (stereo not given) | . | ? | ? | ? | ? | .
O=C(CSc1cccc2cccnc12)N1CCCC1 | 15.8µM | . | ? | 7.31µM | ? | ?
CCCCCCCCCCCCOCCO | / | / | / | / | . | .
C/C=C(\C)NNC(=O)Cc1ccc(OC)cc1 | . | / | . | / | / | /
CCOc1cccc(NC(=O)C2CC(=O)N(C)C(=Nc3ccc(F)cc3)S2)c1 (stereo not given) | . | / | ? | / | ? | .
O=[N+]([O-])c1c(Nc2ccccc2O)cc(Cl)c2nonc12 | 10µM | 5.8µM | 4µM | 10µM | 13µM | 13µM
CCOC(=O)c1ccc(O)c(O)c1 | / | / | / | / | . | .
N#CCC1c2ccccc2CCN1C(=O)Nc1cccc(C(F)(F)F)c1 (stereo not given) | . | ? | . | 13µM | . | .
Cc1ccc(C#CC[N+]2(CC#Cc3ccc(C)cc3)CCCCC2)cc1 | . | 15µM | 20µM | 21µM | ? | ?
CCc1cc(-c2n[nH]c(=S)n2-c2ccccc2C)cs1 | . | ? | . | 11µM | . | .
Cn1cc(C(=O)c2ccc(Cl)cc2Cl)cc1C(=O)N/N=C(\N)COc1ccc(Cl)cc1 | . | 16.4µM | ? | ? | . | ?
COc1cccc(CN2CCC(n3cc(C(=O)NC4CCCC4)nn3)CC2)c1O | / | / | / | / | . | /
O=S(=O)(NCC(c1ccc2c(c1)OCO2)N1CCOCC1)c1ccc(Br)cc1 (stereo not given) | . | . | . | . | . | .
COc1cc2c(cc1OC)C(C)N(CCc1ccc(Cl)cc1)CC2 (stereo not given) | . | ? | ? | 12µM | . | .
CC1(Cc2ccc(F)cc2)C(=O)Nc2c(Cl)ccc(Cl)c21 (stereo not given) | . | ? | . | ? | . | .
CCCCC(=O)NC(=S)Nc1cccc(Cl)c1N1CCCCC1 | . | . | ? | . | . | .
SMILES | HepG2 tox | HT1080 IDH1KD tx | TGFb SMAD3 inh | HT1080-NT tox | S2 tox | ATXN2 expr inh
COC(=O)c1cc(OC)c(OC)cc1NC(=S)Nc1cc(Cl)ccc1OC | . | . | . | . | . | .
Cc1cc(C(C)(C)CC(C)(C)C)ccc1OCCOCC[N+](C)(C)Cc1ccccc1 | 20µM | ? | ? | ? | ? | ?
CCOc1ccccc1CNc1ccc(O)cc1 | . | ? | 15.8µM | 23.1µM | ? | .[11.3 µM]
CC(=O)N1CCc2c(sc3c2c(=O)n(-c2cccc(Cl)c2C)c(=O)n3Cc2ccccc2C)C1 | . | / | . | / | . | .
Nc1nc(Cl)nc2c1ncn2[C@@H]1O[C@H](CO)[C@@H](O)[C@H]1O | . | ? | ? | 18.4µM | . | .
O=C(Cn1c(=O)c2sccc2n(CC(=O)Nc2ccc(Cl)cc2Cl)c1=O)NCCc1ccccc1 | . | / | . | / | / | /
Nc1c(-c2nc(-c3ccc(Cl)cc3)cs2)c2ccccn2c1C(=O)c1ccc2c(c1)OCO2 | . | / | . | / | . | .
Cc1nc(-c2ccc(OCC(C)C)c(C#N)c2)sc1C(=O)O | / | / | / | / | . | ?
COc1ccc2c(c1)c1c(c(=O)n(Cc3ccccc3)c(=O)n1CC(=O)Nc1ccccc1OC)n2C | . | / | . | / | . | .
NC(=S)N/N=C/c1ccc2ccccc2c1 | . | . | . | . | . | .
O=[N+]([O-])c1ccc(NC(=S)NCc2ccc(F)cc2)cc1 | . | 23µM | ? | ? | . | ?
CCOC(=O)c1cnc(Nc2nc3ccccc3o2)nc1CN1CCN(C)CC1 | . | 15µM | ? | ? | . | .
S=c1[nH]nc(-c2cccs2)n1/N=C/c1cn(-c2ccccc2)nc1-c1cccs1 | . | ? | 18µM | . | . | .
COc1ccc(-c2c(C#N)c(SCC(=O)Nc3ccccc3C)nc(C)c2C(=O)Nc2ccccc2)cc1OC | . | / | . | / | / | /
CC(C)Oc1ccccc1C1CC(=O)Nc2cc3c(cc21)OCCO3 (stereo not given) | . | 0.71µM | . | 1µM | ? | .
CCc1ccc2c(c1)C(=O)C(=O)N2CCS(=O)(=O)c1ccccc1 | . | . | ? | . | . | /
CCn1nc(C)c(CN2Cc3ccccc3OC(c3ccccc3OC)C2)c1C (stereo not given) | / | / | / | / | . | /
CC1=[N+](C)c2ccc3ccccc3c2C1(C)C | . | . | 6.3µM | . | . | ?
COc1cccc(CCNc2ncnc3sc(C(=O)N4CCOCC4)c(C)c23)c1 | / | / | / | / | . | /
Fc1ccccc1Nc1nc2ccccc2o1 | 7.1µM | . | . | ? | . | .
O=C(NCCOc1ccccc1F)c1cc([N+](=O)[O-])ccc1N1CCOCC1 | . | 8.2µM | . | 6.5µM | ? | .
Cc1ccccc1NC(=S)NC(=O)CCc1ccccc1 | . | ? | . | 10µM | . | .
CC(C)(C)NC(=O)CN(C(=O)Cn1nnc(-c2ccc(Cl)cc2)n1)C1CCN(Cc2ccccc2)CC1 | 18µM | ? | 16µM | ? | ? | .
O=C1/C(=C\c2ccc(Cl)c(Cl)c2)CN(C(=O)CCN2CCOCC2)C/C1=C/c1ccc(Cl)c(Cl)c1 | 16µM | 5.2µM | 2.8µM | 5.2µM | 6.7µM | 6.7µM
Nc1nc(Nc2cccc(Cl)c2)nc(NCc2ccco2)c1[N+](=O)[O-] | . | 16.4µM | ? | ? | ? | ?
